The source of these data is PubChem BioAssay.

Values joined by “and” are separate entries in the source; they are usually repeats but may differ in a detail not shown here. Equal entries are not always repeated. Active and inactive are the calls of the source.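 The calls were made as follows, unless noted: active = inhibition at or above 50% relative to wild type and mutant plate controls; inactive = inhibition below 50%.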

A short description of test [1]: inhibitors of TNFa-induced NFkB p65 translocation, primary screen, imaging, HUVEC, MLSMR starter and 10KST1 sets (AID 438;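 active = inhibition above 20% together with a positive visual image hit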;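 also: compound added about 3h40 before a 20 min TNFalpha stimulation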;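 as to inhibition: signal is the nuclear over cytoplasmic p65 intensity ratio per well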). The settings on record: HUVEC TNFa-induced p65 nuclear translocation; cell count: measured here: nuclei count (cytotoxicity indicator), at 2.08 µM unless noted; inhibition: at 2 µM, stronger effect = higher value unless noted.
Test [2] is described as follows: inhibitors of mutant huntingtin aggregation, primary screen, imaging, exon1htt(103Q)mCFP cells, high-content imaging (AID 483;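 active = visual image review flags a hit and inhibition of aggregation exceeds 20%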;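 also: compound exposure lasted 3 days before fixation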;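 as to nuclei count: percent of the per-plate median nuclei count of sample wells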). The note with it: exon1htt(103Q)mCFP cell line, aggregate imaging, at 2 µM; inhibition of aggregation: stronger effect = higher value; nuclei count: measured here: cell count, toxicity.
Test [3] is described as follows: inhibitors of E-selectin induction by TNFa, primary screen, imaging, HUVEC, immunofluorescence, MLSMR starter and 10KST1 sets (AID 487;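 active = visually confirmed hit in the image check and inhibition above 20%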;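 as to inhibition: signal is fraction of cell area covered by stained E-selectin grains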;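 as to nuclei count: 100% = median nuclei count of all wells on the same plate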). The note with it: HUVEC TNFalpha-induced E-selectin immunofluorescence imaging, at 2 µM; inhibition: stronger effect = higher value; nuclei count: measured here: cell number, toxicity.
Test [4] can be described thus: DUSP6 inhibitors restoring Erk phosphorylation by chemical complementation, primary imaging in DUSP6-transfected HeLa (AID 609;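 active = compounds giving at least 50% inhibition in the cell-based MKP-3 phosphatase rescue imaging test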;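 as to inhibition: phospho-Erk level distribution per well compared with pooled transfected vehicle control wells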). The note with it: HeLa MKP-3 transfected, phospho-Erk imaging KS statistic, at 10 µM.
For test [5], the target named is Dual specificity protein phosphatase 6 (Homo sapiens) (UniProt Q16828). Described as above. The settings on record: HeLa MKP-3 transfected, phospho-Erk imaging KS statistic, at 10 µM, stronger effect = higher value.
For test [6], the target named is Voltage-gated potassium channel subunit beta-2 (Rattus norvegicus) (UniProt P62483). In words: KvBeta enzyme negative modulators, primary screen, biochemical, NADPH fluorescence (AID 622;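 active = fluorescence slope higher than the sample average by over 3 SD, cut at about -0.22 in these data, passing the limit was not always enough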;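 also: slope of raw intensity against log time taken from 70 to 1610 s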). The note with it: recombinant KvBeta, 4-cyanobenzaldehyde reduction, at 10 µM, stronger effect = higher value.
For test [7] the target is unchanged. Nature of the test: KvBeta positive modulators, primary screen, biochemical, NADPH fluorescence (AID 623;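 active = NADPH fluorescence slope more negative than the mean of all samples by about 3 SD, 99.7% confidence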;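 also: fluorescence intensity change per second fitted from 20 to 320 s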). The note with it: Recombinant KvBeta, NADPH fluorescence decrease slope, 10 min; at 10 µM; stronger effect = lower value.
Test [8] has as its target Alpha-2C adrenergic receptor (Homo sapiens) (UniProt P18825). Nature of the test: modulators of alpha2C/GIRK thallium flux, primary screen, cell-based, HEK293 alpha2C/GIRK1/2 (AID 624;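 active = fluorescence slope after compound addition differing from the mean of all screened samples at 99.7% confidence, in either direction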;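 also: slope of fluorescence ratio to pre-addition baseline per second over 15 to 24 s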). The note with it: thallium flux BTC fluorescence, at 10 µM, actives lie on both sides.
Test [9] is described as follows: inhibitors of larval lipid processing in zebrafish, primary screen, whole organism, PED6 fluorescence, gall bladder and intestine (AID 686;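 active = a full or partial loss of lipid-probe fluorescence in the fish gall bladder, intestine or both, judged by eye; inactive = no fluorescence loss, or compound toxic to the fish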;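 also: larvae 5 to 7 days old with five fish per well; signal comes from phospholipase A2 cleavage of quenched PED6 carried via bile; overnight exposure to compound and PED6 before scoring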). The settings on record: Zebrafish larvae PED6 lipid processing, fluorescence scoring.
Test [10] in a line: inhibitors of Chlamydomonas gravitaxis, primary screen, whole organism, Chlamydomonas reinhardtii, WT vs cilia-less mutant, absorbance, 96-well (AID 463189).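 Also: 0% = wild type cc124 cells in DMSO and 100% = ciliumless bld1 mutant cells.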 The note with it: OD600 absorbance, 2 days, at 10 µM, stronger effect = higher value.
The nature of test [11]: inhibitors of Sendai virus-induced IRF3 signaling, primary screen, TLR/RLR signaling modifier project, cell-based, Sendai virus stimulus, luciferase, 10K MLSCN set (AID 602276;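 active = inhibition at or above 50% at 10 µM; inactive = inhibition below 50%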;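 also: firefly luciferase from ISG56 promoter only with Renilla not read in this screen; 0% = Sendai virus plus DMSO and 100% = medium plus DMSO without virus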). The note with it: HEK293 RL24 IRF3 luciferase reporter, at 10 µM, stronger effect = higher value.
Test [12] can be described thus: inhibitors of poly I:C-induced TLR3 signaling, primary screen, cell-based, poly I:C stimulus, luciferase, 10K MLSCN set (AID 602277;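 active = inhibition of the reporter signal at or above 50%; inactive = inhibition below 50%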). The note with it: HEK293-TLR3 RL24 IRF3 luciferase reporter, at 10 µM, stronger effect = higher value.
The target of test [13] is Muscarinic acetylcholine receptor M4 (Homo sapiens) (UniProt P08173). In words: compounds altering M4/GIRK thallium flux, either direction, primary screen, M4 allosteric agonist project, cell-based, HEK293 M4/GIRK, BTC-AM (AID 625;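 active = fluorescence slope after compound addition differing from the mean of all tested samples at 99.7% confidence, mostly higher but some lower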;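 also: thallium influx through GIRK channels coupled to M4 in HEK293 cells with BTC-AM dye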). The note with it: at 10 µM, actives lie on both sides.
Where [14] appears, read: measured here: cell density z-score.
Where [15] appears, read: measured here: nuclear c-Myc green intensity z-score.
Setting [16] is: measured here: nuclear pErk red intensity z-score, stronger effect = higher value.

What is called inhibition is the relative decrease from the control value, in per cent.

Dual specificity protein phosphatase 6 (Homo sapiens), sequence (Q16828 whole entry, looked up): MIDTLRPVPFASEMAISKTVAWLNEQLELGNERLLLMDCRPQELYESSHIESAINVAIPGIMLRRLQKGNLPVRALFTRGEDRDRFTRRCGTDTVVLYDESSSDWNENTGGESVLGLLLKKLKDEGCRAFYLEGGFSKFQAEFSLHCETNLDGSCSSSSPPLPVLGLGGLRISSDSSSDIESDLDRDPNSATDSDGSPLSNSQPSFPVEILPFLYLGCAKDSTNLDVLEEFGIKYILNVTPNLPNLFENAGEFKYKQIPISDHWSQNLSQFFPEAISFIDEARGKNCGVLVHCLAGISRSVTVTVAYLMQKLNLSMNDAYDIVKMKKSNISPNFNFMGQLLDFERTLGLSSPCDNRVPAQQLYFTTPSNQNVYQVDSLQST
Voltage-gated potassium channel subunit beta-2 (Rattus norvegicus), sequence (P62483 whole entry, looked up): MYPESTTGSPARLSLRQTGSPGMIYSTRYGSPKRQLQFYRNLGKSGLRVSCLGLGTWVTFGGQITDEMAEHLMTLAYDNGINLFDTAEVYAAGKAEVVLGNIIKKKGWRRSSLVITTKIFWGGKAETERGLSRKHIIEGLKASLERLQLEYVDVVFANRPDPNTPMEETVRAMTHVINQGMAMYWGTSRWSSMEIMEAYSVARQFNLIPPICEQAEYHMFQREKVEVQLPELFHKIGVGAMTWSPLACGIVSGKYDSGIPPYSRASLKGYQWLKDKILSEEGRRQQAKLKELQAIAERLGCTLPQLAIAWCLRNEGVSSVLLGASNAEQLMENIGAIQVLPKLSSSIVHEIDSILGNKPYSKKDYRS
Alpha-2C adrenergic receptor (Homo sapiens), sequence (P18825 whole entry, looked up): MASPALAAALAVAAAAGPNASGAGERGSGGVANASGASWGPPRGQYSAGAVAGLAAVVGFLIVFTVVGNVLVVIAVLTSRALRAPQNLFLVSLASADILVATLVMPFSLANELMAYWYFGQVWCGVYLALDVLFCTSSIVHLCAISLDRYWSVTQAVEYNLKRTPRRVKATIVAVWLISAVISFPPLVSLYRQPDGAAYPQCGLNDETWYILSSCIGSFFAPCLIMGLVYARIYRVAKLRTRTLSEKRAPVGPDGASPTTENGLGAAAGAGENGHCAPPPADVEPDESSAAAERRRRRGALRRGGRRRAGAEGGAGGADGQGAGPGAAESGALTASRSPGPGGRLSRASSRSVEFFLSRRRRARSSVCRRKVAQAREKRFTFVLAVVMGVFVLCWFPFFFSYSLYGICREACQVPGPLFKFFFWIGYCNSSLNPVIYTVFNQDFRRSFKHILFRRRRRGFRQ
Muscarinic acetylcholine receptor M4 (Homo sapiens), sequence (P08173 whole entry, looked up): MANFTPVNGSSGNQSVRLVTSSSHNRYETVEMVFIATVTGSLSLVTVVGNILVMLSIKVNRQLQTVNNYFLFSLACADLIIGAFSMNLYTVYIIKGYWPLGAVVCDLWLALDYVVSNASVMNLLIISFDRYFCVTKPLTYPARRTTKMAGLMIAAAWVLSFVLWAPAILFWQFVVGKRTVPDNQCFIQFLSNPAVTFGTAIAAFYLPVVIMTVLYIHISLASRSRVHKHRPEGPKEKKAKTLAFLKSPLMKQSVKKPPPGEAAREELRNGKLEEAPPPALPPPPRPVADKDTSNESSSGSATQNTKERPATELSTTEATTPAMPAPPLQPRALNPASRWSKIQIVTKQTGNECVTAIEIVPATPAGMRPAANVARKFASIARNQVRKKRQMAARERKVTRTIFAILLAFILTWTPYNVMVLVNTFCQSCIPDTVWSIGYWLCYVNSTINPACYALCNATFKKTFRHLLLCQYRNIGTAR

In test [1], `O=C(CCCN1CCC2(CC1)C(=O)NCN2c1ccccc1)c1ccc(F)cc1` displayed a cell count of 564. Further, the inhibition is 2.1% (inactive) in test [1]; 3.3% (inactive) in [3]; 3.59% (inactive) in test [5]; 4.76% (inactive) and 18.8% (inactive) in [10]; 29.9% (inactive) in test [11]; 29.3% (inactive) in [12]. Besides, the inhibition of aggregation in test [2] is -20.4% (inactive). Besides, the nuclei count turned out to be 100% in [2] and 103% in test [3]. In addition, the z-score was -2.08 in test [4] (setting [14]), 0.206 in test [4] (setting [15]) and 3.52 in test [4] (setting [16]). For the same compound, the fluorescence slope in [6] is -0.51 (inactive). For the same compound, the NADPH fluorescence slope in test [7] was -3.9e-05 (inactive). The slope in test [8] was 0.00481 (inactive). In addition, the outcome in [9] was inactive.
The compound `COC(=O)C(O)(c1c[nH]c2ccccc12)C(F)(F)F` (stereo unspecified) returned a cell count in [1] of 466. The inhibition in test [1] was -0.7% (inactive); in [3] it was -19.2% (inactive); in test [5], -5.26% (inactive); in test [10], -11.1% (inactive). This compound also yielded a nuclei count in test [3] of 112%. The figures for the z-score in test [4] (setting [14]), in test [4] (setting [15]) and in test [4] (setting [16]) were 0.726, 0.429 and -1.12, respectively. Besides, in [6], the fluorescence slope is -0.373 (inactive). The NADPH fluorescence slope in test [7] was 1.2e-05 (inactive). For the same compound, in test [8], the slope was 0.00556 (inactive). In test [9], the outcome was inactive.
The compound `Clc1ccc(COC(Cn2ccnc2)c2ccc(Cl)cc2Cl)cc1` (stereo unspecified) had a cell count in test [1] of 571. Also, the inhibition in [1] was -2% [at 2 µM, stronger effect = higher value, 0% TNFa-plus-vehicle, 100% no-TNFa wells] (inactive); in test [3] it was -14.8% (inactive); in test [5], 13.3% [cells stimulated with TPA for 15 min] (inactive); in test [10], 41.7% (inactive); in [11] it was 22.8% (inactive); in test [12] it was 32.2% (inactive). In addition, in [2], the inhibition of aggregation was -19.8% (inactive). In addition, the nuclei count is 61.4% in test [2] and 106% in test [3]. In addition, the z-score is 0.542 in test [4] (measured here: cell density z-score, cells stimulated with TPA for 15 min); 1.67 in test [4] (measured here: nuclear c-Myc green intensity z-score, cells stimulated with TPA for 15 min); -0.914 in test [4] (measured here: nuclear pErk red intensity z-score, stronger effect = higher value, cells stimulated with TPA for 15 min). In test [6], the fluorescence slope was -0.51 (inactive). For the same compound, the NADPH fluorescence slope in test [7] was 4.6e-06 (inactive). Besides, the slope in test [8] is 0.00388 (inactive). Moreover, in test [9], the outcome was “inactive; toxic [screened at 20 µM (by protocol)]”.
In test [1], `OCCOCC#CCN1CCOCC1` yielded a cell count of 582. Besides, the inhibition was 8.1% (inactive) in test [1]; -167% (inactive) in [3]; 17.8% (inactive) in [5]; -6.14% (inactive) in [10]; 19.2% (inactive) in [11]; 20.5% (inactive) in [12]. In [2], the inhibition of aggregation was -15.3% (inactive). Also, the nuclei count in test [2] was determined as 100%; in test [3], 137%. Further, the z-score in test [4] (setting [14]) was -0.584; in [4] (setting [15]), 1.05; in test [4] (setting [16]), 0.188. Also, the values for the fluorescence slope in test [6] and in test [13] were -0.497 (inactive) and 0.006 (inactive), respectively. In addition, the NADPH fluorescence slope in test [7] is -5.8e-05 (inactive). Further, in test [9], the call was inactive.
In turn, `CCCC(=O)OCC[N+](C)(C)C` displayed a cell count in test [1] of 626. Further, the inhibition is -8.2% (inactive) in test [1]; -31.1% (inactive) in test [3]; 13.3% (inactive) in [5]; 18.3% (inactive) in test [10]; 21.4% (inactive) in test [11]; 35% (inactive) in test [12]. Besides, the inhibition of aggregation in [2] was -16.7% (inactive). Besides, the nuclei count in test [2] was found to be 111%; in [3], 135%. Moreover, the z-score was 0.404 in test [4] (setting [14]), -0.787 in [4] (setting [15]) and 0.37 in test [4] (setting [16]). In addition, in test [6], the fluorescence slope is -0.481 (inactive). Further, the NADPH fluorescence slope in [7] was 5e-06 (inactive). In addition, the slope in [8] is 0.00561 (inactive). In addition, the compound was classed as inactive in test [9].
